Several values for one entry are separate records, joined by “and”; a condition that tells them apart may be missing. Equal values may be shown once. Records with an inconclusive call do not appear. Entries that show only a call come without a potency. Some structures have more than one record in an assay (separate samples or runs), and their calls can disagree. Activity calls are given as the source filed them. The call rests on the fitted dose curve. Numbered stars: 1 amine (or outer) side, 2 acyl side, 3 side chain; on linkers, the order of the positions; unused ones are H or OH. Bridge positions count the residues as written; N and C are the ends. Square brackets hold non-standard residues; d marks the D form. Peptide text beside a SMILES is read from it. I, II: the chains in the order shown. Actinocin(9to1) = Cc1c2oc3c(C)ccc(C(=O)[*:1])c3nc-2c(C(=O)[*:2])c(N)c1=O; NMeV = CN[C@H](C(=O)O)C(C)C; Sar = CNCC(=O)O
Potency means the concentration at half of the fitted maximal effect.

This experiment in a line: Nuclear factor erythroid 2-related factor 2/antioxidant responsive element (Nrf2/ARE) small molecule agonists: luciferase reporter gene qHTS assay in human keratinocytes (AID 1919969). Further: nearly all actives have a fitted effect of over 35% in size. The note with it: KeratinoSens HaCaT ARE-luciferase, luminescence, 24 h; series mostly up to 92.4 µM. The source says:
National Center for Advancing Translational Sciences [NCATS]
Division of Preclinical Innovation [DPI]
U.S. Environmental Protection Agency [EPA]
National Institutes of Environmental Health Sciences [NIEHS]
National Toxicology Program [NTP]
U.S. Food and Drug Administration [FDA]
Oxidative stress has been implicated in the pathogenesis of a variety of diseases ranging from cancer to neurodegeneration. The antioxidant response element (ARE) signaling pathway plays an important role in the amelioration of oxidative stress. The KeratinoSens (Givaudan, Switzerland) is an in vitro test method which quantifies luciferase induction as a measure of activation of Keap1-Nrf2-antioxidationt/electrophile response element (ARE) dependant pathway in HaCaT human keratinocytes stably transfected with a selectable plasmid. The KeratinoSens assay is a cell-based assay with a reporter cell line to detect potential skin sensitizers by their ability to induce the Nrf2/ARE-response. The activation of the report gene under culture conditions can be detected by ONE-Glo Luciferase Assay System (Promega, Madison, WI). This cell line has been used to screen the Tox21 10K compound library to identify agonists that induce oxidative stress. The cytotoxicity of the Tox21 compound library against the KS-ARE cell line was tested in parallel by measuring the cell viability using CellTiter- Fluor assay system (Promega, Madison, WI) in the same wells.
HaCaT derived cell line KeratinoSens were dispensed at 1,500 cells/5uL/well in 1536-well white wall/solid bottom plates using a Multidrop Combi (ThermoFisher Scientific, Waltham, MA) dispenser. After the assay plates were incubated at 37 C/5% CO2 for 5 h, 23 nL of compounds dissolved in DMSO, positive controls or DMSO only was transferred to the assay plate by a pintool workstation (Kalypsys, San Diego, CA). The plates were incubated at 37 C/5% CO2 for 23 h, followed by addition of 1uL/well of CellTiter-Fluor reagent into the assay plates using a Flying Reagent Dispenser (Aurora Discovery, San Diego, CA) for cell viability readout that measures cytotoxicity. After 1 h incubation at 37 C/5% CO2 the fluorescence intensity was measured using a ViewLux (PerkinElmer, Shelton, CT) plate reader. Then 4uL/well of One-Glo were added using a Flying Reagent Dispenser. After the plates were incubated at room temperature for 30 min, the luminescence intensity in the assay plates was measured using ViewLux plate reader.
For the compound `Clc1nc2ccccc2s1`, the Potency entry is “inactive”. For the compound `CCOC(OCC)OCC`, the Potency result is “inactive”. Take `O=c1[nH]c2ccccc2c(=O)n1CCCl`: the Potency result is “inactive”. In the case of `CCOc1ccccc1OCC`, the Potency result was “inactive”. For `CCCCCCCCCCCCCCCC[N+](C)(C)CC`, the Potency result is “inactive”. Turning to `O=Cc1ccc([N+](=O)[O-])cc1`, the Potency entry was “inactive”. As for `CCOC(C)(C)C`, the Potency entry is “inactive”.

On to `CN(C)CCCNCCCN(C)C`, for which the Potency result is “inactive”. In the case of `OC1CCCC1` it was “inactive”. In the case of `C=CCOc1cc(Cl)ccc1C(=O)NCCN(CC)CC`, the Potency entry is “inactive”.

On to `NS(=O)(=O)c1cc2c(cc1C(F)(F)F)NC(Cc1ccccc1)NS2(=O)=O` (stereo not given), for which the Potency result was “inactive”.

For `O=C(O)c1cc2ccccc2cc1O`, the Potency entry was “inactive”. With `CC(C)CC=O`, the Potency result was “inactive”. Regarding `CC1=CC[C@H](CC=O)C1(C)C`, the Potency entry was “inactive”. `CCCCC(CC)COCCC#N` (stereo not given): the Potency result was “inactive”. For the compound `O=P(O)(OCc1ccccc1)OCc1ccccc1`, the Potency entry is “inactive”. On to `CCN1C(=O)c2ccccc2C1Nc1ccc(OCCN2CCCCC2)cc1` (stereo not given), for which the Potency entry is “inactive”. Turning to `O=c1[nH]cnc2[nH]ncc12`, the Potency entry was “inactive”. As for `CCCOC(C(=O)OC1CCN(C)CC1)(c1ccccc1)c1ccccc1`, the Potency is 10.6 µM (active). `CCCCOCCOCCOCCO`: the Potency entry was “inactive”.

For `O=c1cc(-c2ccccc2)oc2ccccc12`, the Potency is 4.86 µM (active) and 2.16 µM (active). In the case of `CN(C1CCCCC1)S(=O)(=O)c1ccccc1N` it was “inactive”; in that of `CCCCCCCCCC/C=C/C#N`, “inactive”; in that of `CC/C=C\CC1=C(C)CCC1=O`, “inactive”. As to `Cc1c2oc3c(C)ccc(C(=O)N[C@@H]4C(=O)N[C@H](C(C)C)C(=O)N5CCC[C@H]5C(=O)N(C)CC(=O)N(C)[C@@H](C(C)C)C(=O)O[C@@H]4C)c3nc-2c(C(=O)N[C@@H]2C(=O)N[C@H](C(C)C)C(=O)N3CCC[C@H]3C(=O)N(C)CC(=O)N(C)[C@@H](C(C)C)C(=O)O[C@@H]2C)c(N)c1=O` (I: T[dV]P[Sar][NMeV] / II: T[dV]P[Sar][NMeV]; ester I:1-I:C, II:1-II:C; linker I:N-II:N via Actinocin(9to1)), the Potency entry is “inactive and 42.2 nM (active)”. With `O=C(c1ccccc1)c1ccccc1O`, the Potency result was “inactive”. `CCN(Cc1cccc(S(=O)(=O)O)c1)c1ccccc1`: the Potency result was “inactive”. In the case of `C[Si](C)O[Si](C)C`, the Potency entry is “inactive”.

Take `Cn1cc(S(C)=O)c(=O)c2ccc(F)cc21` (stereo not given): the Potency entry was “inactive”. Take `c1c[nH]cn1`: the Potency entry was “inactive”. In the case of `CC(=O)NCc1c(I)c(NC(C)=O)c(I)c(C(=O)O)c1I` it was “inactive”; in that of `NS(=O)(=O)c1ccc(NC(=O)CCC(=O)O)cc1`, “inactive”. As for `CCCCc1ncc(/C=C(\Cc2cccs2)C(=O)O)n1Cc1ccc(C(=O)O)cc1`, the Potency result is “inactive”.

As to `C=C(C)C(=O)OCCC(C)OC(=O)C(=C)C` (stereo not given), the Potency result is “inactive”.

`COc1nc(N)nc2nc[nH]c12`: the Potency entry is “inactive”. For `O=[N+]([O-])c1ccc2nc[nH]c2c1`, the Potency entry was “inactive”. On to `CCCC/C=C\CCCCCCCCCC=O`, for which the Potency result is “inactive”. The result for `O=c1cc(CO)occ1O` reads “inactive”.

On to `C=C1C[C@H]2[C@@H]3C=C(C)C4=CC(=O)CC[C@]4(C)[C@H]3CC[C@]2(C)[C@@]1(OC(C)=O)C(C)=O`, for which the Potency result is “inactive”.

Turning to `Cc1ccc(S(=O)(=O)NC2CCCCC2)cc1`, the Potency entry was “inactive”.

These data come from PubChem BioAssay (Tox21).
